An excerpt weighted towards active compounds, which were near 7.7% of everything screened.
HCMV antiviral – human cytomegalovirus inhibition. HFF cells, HCMV-luciferase reporter, 72 h; active compounds read low. activity change, negative = inhibition, % at 57.5 µM. 410,000 tested, 4.5% active. AID 1259415; in the data active = activity change below about -60%; inconclusive = no clear call, values can overlap the other calls; inactive = above about -39%
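Two-dose cell screen: HFF monolayers treated with compounds and infected with luciferase-expressing HCMV at 1 PFU/cell, 72 h at 37C, then lysed for luciferase measurement.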
Sm TGR block – S. mansoni TGR enzyme inhibition | Q962Y6 | purified TGR, DTNB reduction, TNB absorbance 405 nm | Potency, µM (highest dose often 114 µM), for the others: top-dose activity change, negative = inhibition, most hits filed as inhibitors | 360,000 tested, 3% active | AID 485364; note: potency is the fitted concentration of half-maximal effect; nearly all actives have a fitted effect of over 60% in size
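TGR 20 nM + NADPH 100 uM (dispensed conc.), cpd preinc 15 min RT; start with NADPH (500 uM addition) then DTNB (15 mM addition). Kinetic TNB absorbance, 405 nm filter. Four-parameter Hill fit across titration.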
FMDV inh – foot and mouth disease virus antiviral activity; FMDV antiviral cell-based qHTS; Potency, µM (titrated, usually from 57.9 µM), without a hit: top-dose activity change, negative = inhibition, usual class: inhibitors; 410,000 tested, 1.2% active; calls by dose curve; tested in HEK293T cells; note: read-out not given here; potency is the fitted concentration of half-maximal effect; nearly all actives have a fitted effect of over 45% in size
FBPA Giardia inh – Giardia lamblia aldolase inhibition; Potency, µM (series often up to 59.6 µM), for the others: at the top dose activity, negative = inhibition, usual class: inhibitors; A8B2U2; purified Giardia FBPA; 290,000 tested, 0.71% active; note: potency is the fitted concentration of half-maximal effect; nearly all actives have a fitted effect of over 55% in size
Target sequence (A8B2U2 whole entry, looked up): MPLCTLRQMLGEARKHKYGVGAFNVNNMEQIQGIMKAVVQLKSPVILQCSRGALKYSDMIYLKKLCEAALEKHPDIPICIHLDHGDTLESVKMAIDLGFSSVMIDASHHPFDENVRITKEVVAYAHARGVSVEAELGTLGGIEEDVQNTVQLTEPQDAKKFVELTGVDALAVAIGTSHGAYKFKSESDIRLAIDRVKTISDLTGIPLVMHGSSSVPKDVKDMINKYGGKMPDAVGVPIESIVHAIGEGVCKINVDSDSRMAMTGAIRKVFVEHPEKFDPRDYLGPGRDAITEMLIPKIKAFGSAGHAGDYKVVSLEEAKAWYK
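Giardia FBPA (40 nM reagent) was preincubated 10 min at RT with compound (up to 57.5 uM final), then substrate plus GAPDH/TPI/NAD/arsenate coupling system with diaphorase/resazurin was added; resorufin fluorescence (525/598 nm) was read after 20 min.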
TbPYK inhibitor – T. brucei pyruvate kinase inhibition; TbPYK enzyme, Kinase-Glo Plus ATP luminescence, 45 min; Potency, µM (doses to about 76.8 µM), for the others: top-dose activity, negative = inhibition, most hits filed as inhibitors; 410,000 tested, 0.12% active; note: potency is the fitted concentration of half-maximal effect; nearly all actives have a fitted effect of over 50% in size
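Luminescence from Kinase-Glo Plus, added after a 45-minute room-temperature reaction, served as the end-point read-out. The enzyme and substrate were preincubated with compound before ADP (130 uM final) initiated turnover. Concentration-effect curves came from normalized qHTS data.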
RE007 growth inh – less growth of the S. pombe RE007 Vpr strain; S. pombe RE007 Vpr strain, BacTiter-Glo ATP luminescence, 24 h; Potency, µM (series often up to 92.2 µM), inactives show at the highest dose activity change, negative = less growth, hits mostly inhibitors; AID 651644; 360,000 tested, 0.21% active; active = well fitted falling curve with a large enough effect; inconclusive = small, poorly fitted or top-dose-only effect; inactive = no such curve, though single readings can be large or run the other way; note: potency is the fitted concentration of half-maximal effect; nearly all actives have a fitted effect of over 50% in size
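Fission yeast RE007 carrying one integrated HIV-1 vpr copy, seeded at OD 0.01 in PMG+AL medium with 23 nL pinned compound. Grown 24 h at 30 degrees; viability read by BacTiter-Glo luminescence after 5 min.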
* = called active by the depositor; u = inconclusive; x = no result shown; [ ] = another dose, or the depositor's remark. Unless noted, calls come from the whole dose curve; as a rule, active = well fitted curve in the direction sought with a large enough effect; inconclusive = small, poorly fitted or top-dose-only effect, or another doubt; inactive = no such curve, though single readings can be large; an effect the other way counts as inactive or inconclusive. % is set by controls: 0 for no effect and ±100 for the full control effect.

SMILES	HCMV antiviral	Sm TGR block	FMDV inh	FBPA Giardia inh	TbPYK inhibitor	RE007 growth inh
CCc1ccc2nc(N=C(N)N)nc(C)c2c1	-87*	-3%	u	-5%	1%	2%
C=CCn1c(Sc2ncc([N+](=O)[O-])s2)n[nH]c1=O	-97*	0.22µM*	u	u	-9%	u
COc1ccc(-c2n[nH]c3c2cnc2ccc(F)cc23)cc1	53	2%	51%	x	2%	x
COC(=O)Cc1[nH]n(-c2nc3ccccc3s2)c(=O)c1C(C)=Nc1ccc(C)cc1	-78*	-8%[57.1 µM]	0.35µM*	-9%	-5%	u
CCCCN(C)CCCNC(=O)C1CCN(S(=O)(=O)CCC)CC1	-7	11%	0%	x	-6%	x
COC(=O)C(C(C)=O)C1=C/C(=N\S(=O)(=O)c2ccc(C)cc2)c2ccccc2C1=O (stereo not given)	x	28µM*	-2%	13µM*	-24%	-10%
c1ccc(Cn2c3ccccc3c3nnc(SCCN4CCCCC4)nc32)cc1	-60*	-2%	-25%	5%	13%	-9%
CCSc1nnc2c(n1)OC(c1sccc1C)N(C(C)=O)c1ccccc1-2 (stereo not given)	-60*	-1%	-16%	x	-17%	x
COc1ccc(-c2noc(CCC(=O)NCCN(C)Cc3ccccc3)n2)cc1	-14	89µM*	-21%	6%	1%	-5%
Cc1ccc(/C=C2\CC(C)CC3=C2NC(=S)NC3c2ccc(C)cc2)cc1 (stereo not given)	-23	16µM*	-6%	1%	-26%	1%
CCCN(c1c(C)n(C)n(-c2ccccc2)c1=O)S(=O)(=O)c1ccc(C)cc1	-9	2%	-8%	x	3%	x
O=C(Nc1ccc(Oc2cccc(C(F)(F)F)c2)nc1)c1ccccc1	-30	3%	u	0%	-2%	2%
Cc1ccc2nc(SCC(=O)N3CCOc4ccc(CN5C[C@@H](C)O[C@@H](C)C5)cc4C3)[nH]c2c1	x	x	-3%	x	x	x
COc1ccc(CCNC(=O)CSC2=Nc3ccccc3C3=NC(CCC(=O)NCc4ccccc4)C(=O)N23)cc1OC (stereo not given)	-25	6%	-18%	x	0%	x
Cc1cccc(Cl)c1NC(=O)C(Nc1ccccc1)c1ccccc1F (stereo not given)	-27	x	x	x	x	x
COc1ccc(Nc2ccc(Nc3ccc(OC)cc3)nn2)cc1	-5	-7%	0%	4%	-1%	-21%
COc1cc(/C=C(/C(=O)c2cccs2)c2nc3ccccc3[nH]2)cc(OC)c1O	-102*	35µM*	14µM*	u	0%	-2%
Cc1ccccc1Cc1c(C)nc2nc(SCC(=O)NCc3ccco3)nn2c1C	0	25µM*	-16%	-2%	-2%	6%
Cc1cc(C)c2[nH]c(=O)c(C(c3nnnn3CC3CCCO3)N3CCC(C)CC3)cc2c1 (stereo not given)	-6	14µM*	0%	-17%	-14%	2%
CC(C)(C)c1ccc(-c2noc(CCC(=O)Nc3cccc(Cl)c3)n2)cc1	-89*	13%	-65%	x	0%	x
CCOC(=O)c1c(NC(=O)c2cc(=O)c3c(C)cc(C)cc3o2)sc2c1CCC2	-1	5%	-4%	x	-6%	x
COCc1ccc(CN2CCOc3ccc(C4=Cc5ccccc5C4)cc3C2)o1	x	x	45%	x	x	x
O=C1CC(N2CCN(c3ccc(F)cc3)CC2)C(=O)N1c1ccc(F)cc1 (stereo not given)	2	-13%	-21%	3%	0%	-2%
COc1cccc(NC(=O)C2C3C=CC(O3)C2C(=O)O)c1 (stereo not given)	-4	35µM*	-2%	-12%	2%	-23%
Cc1ccc(S(=O)(=O)c2nc(-c3cccc(C)c3)oc2N2CCN(c3ccccc3)CC2)cc1	-1	10%	0%	x	6%	x
COc1ccc(C)cc1N(C)C(=O)c1sc2nc3n(c(=O)c2c1C)CCCCC3	-2	22µM*	-8%	x	-2%	x
CCC1OC(=O)C[C@H](O)C(C)[C@@H](O[C@@H]2OC(C)C(O)C(N(C)C)C2O)C(CCN2CC(C)CC(C)C2)CC(C)C(=O)/C=C/C(C)=C\[C@@H]1COC1OC(C)C(O)C(OC)C1OC (stereo not given in full)	x	x	x	-1%	-7%	x

Bioassay records: PubChem, National Center for Advancing Translational Sciences (NCATS)
